Rows were chosen to be rich in hits. Some 8.7% of all compounds tested hit in one or more screens of this group.
BAZ2B inh: qHTS Assay for Inhibitors of BAZ2B | AlphaScreen BAZ2B-H3K14Ac peptide displacement | Potency, µM (highest dose often 114 µM), inactives show at the top dose activity change, negative = inhibition, most hits filed as inhibitors | actives 4.4% (n = 360,000); also: % is scaled to controls: 0 for no effect and ±100 for the full control effect; nearly all actives have a fitted effect of over 60% in size
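Compounds, titrated to a top concentration of 110 uM, were incubated 30 min at room temperature with preformed BAZ2B/acetyl-K14 H3 peptide complex (50 nM each). Proximity signal was measured by AlphaScreen after 20 min with beads.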
G9a block: qHTS Assay for Inhibitors of Histone Lysine Methyltransferase G9a; AID 504332, 2011; G9a H3K9 monomethylation, AlphaScreen, 2 h; actives 8.8% (n = 350,000); Potency, µM (doses to about 102 µM), for inactives: at the top dose activity, negative = inhibition, most hits filed as inhibitors; also: % is scaled to controls: 0 for no effect and ±100 for the full control effect; nearly all actives have a fitted effect of over 75% in size
Target sequence (Q96KQ7 913-1193 limits assumed): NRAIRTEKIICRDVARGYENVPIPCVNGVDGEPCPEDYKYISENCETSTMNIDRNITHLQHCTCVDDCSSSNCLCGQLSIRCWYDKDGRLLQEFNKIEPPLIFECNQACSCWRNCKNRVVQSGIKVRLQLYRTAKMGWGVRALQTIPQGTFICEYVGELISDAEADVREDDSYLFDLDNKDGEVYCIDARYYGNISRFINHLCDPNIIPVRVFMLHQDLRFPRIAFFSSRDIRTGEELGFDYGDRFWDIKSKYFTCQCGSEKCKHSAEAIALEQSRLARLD
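Methyltransferase reactions run at room temperature for 2 h (20 nM enzyme, 500 nM biotin-H3K9 peptide, 20 uM SAM) after a 15 min compound preincubation; product detected by AlphaScreen beads and anti-H3K9me1 antibody.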
ALOX12 inh: Primary qHTS assay for inhibitors of human arachidonate 12S-lipoxygenase (ALOX12): Round 2; Polyunsaturated fatty acid lipoxygenase ALOX12 (Homo sapiens), P18054; purified 12hLO, xylenol orange hydroperoxide absorbance; Potency, µM (highest dose often 108 µM), inactives show top-dose activity change, negative = inhibition, usual class: inhibitors; actives 1.1% (n = 580,000); AID 1671190, 2021; also: % is scaled to controls: 0 for no effect and ±100 for the full control effect
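Purified human 12hLO at 150 nM in 25 mM Hepes, 0.01% Triton X-100, pH 7.0, preincubated 15 min at room temperature with compound. Reaction started with 40 uM arachidonic acid, 30 min at room temperature. Hydroperoxide measured by Fe-xylenol orange, 573/405 nm absorbance ratio.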
JMJD2A Tudor inh: qHTS Assay for Inhibitors of JMJD2A-Tudor Domain; AlphaScreen JMJD2A-Tudor / H3K4me3 peptide binding; Potency, µM (series often up to 114 µM), for inactives: at the top dose activity change, negative = inhibition, actives largely listed as inhibitors; actives 4.4% (n = 390,000); also: % is scaled to controls: 0 for no effect and ±100 for the full control effect; nearly all actives have a fitted effect of over 50% in size
HP1b binding inh: HTS for Inhibitors of HP1-beta Chromodomain Interactions with Methylated Histone Tails; AlphaScreen HP1-beta / biotin-H3K9me3 peptide binding; Potency, µM (top dose mostly 114 µM), inactives show top-dose activity change, negative = inhibition, hits mostly inhibitors; actives 0.56% (n = 390,000); AID 540317, 2011; also: nearly all actives have a fitted effect of over 70% in size
Target sequence (P83916 whole entry, looked up): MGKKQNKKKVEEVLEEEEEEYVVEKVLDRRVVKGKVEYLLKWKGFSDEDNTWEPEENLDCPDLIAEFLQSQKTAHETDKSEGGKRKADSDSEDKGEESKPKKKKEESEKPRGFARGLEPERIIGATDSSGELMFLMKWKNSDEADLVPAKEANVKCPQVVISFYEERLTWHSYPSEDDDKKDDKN
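HP1-beta protein (50 nM final) preincubated 30 min at room temperature with biotinylated H3(1-18)K9me3 peptide (50 nM) in PBS pH 7.4, 0.01% Tween-20, then compound added for 30 min. AlphaScreen streptavidin donor/nickel chelate acceptor beads (10 ug/mL final), 30 min dark, luminescence read.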
Sfp PPTase inh: qHTS Assay for Inhibitors of Bacillus subtilis Sfp phosphopantetheinyl transferase (PPTase); 4'-phosphopantetheinyl transferase ffp (Bacillus subtilis), Q9F4F7; Biochemical Sfp PPTase activity, qHTS; actives 3.5% (n = 310,000); Potency, µM, for the others: largest response in the series, negative = inhibition, most hits filed as inhibitors;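 also: the enzyme is Sfp with the accession as filed and its product quenches rhodamine fluorescence; 0% = enzyme reaction without inhibitor and -100% = no enzyme wells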
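Fluorescence-quenching assay: 15 nM Sfp-PPTase preincubated 15 min at room temperature with compound, then 5 uM rhodamine-CoA and 12.5 uM BHQ-2-labelled YbbR peptide added. Fluorescence (ex 525/em 598 nm) read at start and after 30 min; difference gives rate.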
* = called active by the depositor; i = inactive; ? = inconclusive; · = not tested or not shown; [ ] = dose if it differs, or a comment. Calls follow the shape of the dose curve; as a rule, active = well fitted curve in the direction sought with a large enough effect; inconclusive = small, poorly fitted or top-dose-only effect, or another doubt; inactive = no such curve, though single readings can be large; an effect the other way counts as inactive or inconclusive. Potency is read from the fitted curve at half-maximal effect.

SMILES	BAZ2B inh	G9a block	ALOX12 inh	JMJD2A Tudor inh	HP1b binding inh	Sfp PPTase inh
CN(C)c1ccc(CNC(=O)CCS(=O)(=O)c2ccc3c(c2)n(C)c(=O)c(=O)n3C)cc1	?	18µM*	·	?	-27%	4%
Cn1cccc1Cc1nnc(SCC(=O)N2CCCCCC2)n1CCc1ccccc1	-35%	50µM*	417%	-19%	44%	-9%
Cc1cc2nc(N3C(=O)CNC3=S)sc2cc1C	45µM*	1%	-1%	-20%	29%	2%
CCn1nnc(NC(=O)COc2ccc(Cl)cc2Cl)n1	·	·	-4%	·	·	·
CC(=O)c1cccc(NC(=O)C2(c3ccc(C)cc3)CCCC2)c1	·	·	-20%	·	·	·
COc1ccc(N2CC(C(=O)N3CCOCC3)NC2=O)cc1 (stereo not drawn)	·	·	19%[176 µM]	·	·	·
COc1ccc2nc(SCC(=O)Nc3ccccc3C(=O)Nc3ccc4c(c3)OCO4)[nH]c2c1	·	·	6%	·	·	·
COc1cc(C#N)cc(Cl)c1O	·	·	-10%	·	·	·
COCc1cc(=O)n2[nH]c(N)nc2n1	50µM*	·	-8%	-31%	26%	-6%
CC(=O)Oc1cc2c(=O)c3ccccc3sc2cc1C	·	·	-6%	·	·	·
O=C1ON=C(c2ccc([N+](=O)[O-])cc2)/C1=C/c1ccccc1O	-24%	79µM*	?	-13%	32%	40µM*
Cc1ccc(NC(=O)Cn2ccn3nc(-c4ccc(F)cc4)c(CO)c3c2=O)cc1C	·	·	9%	·	·	·
CNc1nc(-c2ccc3c(c2)CCN3C(=O)c2ccc(F)cc2)cs1	?	32µM*	7%	-27%	9%	-5%
CC(=O)C1=C(C)NC(SCc2cccc([N+](=O)[O-])c2)=C(C#N)C1c1ccco1 (stereo not drawn)	40µM*	·	126%	?	-13%	-55%
O=C(CN1C(=O)NC2(CCOc3ccccc32)C1=O)NCCc1c[nH]c2ccccc12 (stereo not drawn)	·	·	1%	·	·	·
COc1cc(Br)c(CN2CCCN(C)CC2)cc1OC	-27%	71µM*	-8%	-17%	29%	-2%
Cc1oc(-c2nc(C#N)c(NCc3cccnc3)o2)cc1S(=O)(=O)N1CCCC1	·	·	-2%	·	·	·
COC(=O)c1cc(Br)c(=O)n(CCN2CCCC2)c1	-2%[57.1 µM]	50µM*	0%	-20%	42%	-7%
COc1cc2c(cc1OC)C(c1cc3cc4c(cc3[nH]c1=O)OCO4)N(C(=O)C1CC1)CC2 (stereo not drawn)	7%	10%[59 µM]	1%	-24%	18%	40µM*
COCC(C)n1c(C)cc(C(=O)COC(=O)c2nc3nc(C)cc(C)n3n2)c1C (stereo not drawn)	-10%	56µM*	-30%	-15%	15%	14%
O=C(CCCCl)NC1=NN(c2ccccc2)C(=O)C1	?	4%[59 µM]	-7%	-18%	19%	-23%
O=C(c1n[nH]c2c1CCCC2)N1CCc2c(nc3cc(-c4ccccc4)[nH]n3c2=O)C1	·	·	0%	·	·	·
CC(C)Cc1ccc(C(C)NC(=O)Cn2nc(-c3ccc(F)cc3)oc2=O)cc1 (stereo not drawn)	·	·	-3%	·	·	·
O=C(CSCc1ccncc1)N(Cc1ccsc1)C1CC1	·	·	60%	·	·	·
CCn1c(CO)nnc1C1CC(NC(=O)c2cnc3sccn3c2=O)C1 (stereo not drawn)	·	·	35%	·	·	·
SMILES	BAZ2B inh	G9a block	ALOX12 inh	JMJD2A Tudor inh	HP1b binding inh	Sfp PPTase inh
CCOC(=O)c1c(NC(=O)COc2ccccc2)sc(C(C)=O)c1C	5%	13µM*	-9%	-1%	?	·
Cc1nc(SCC(=O)N2CC(=O)Nc3ccccc32)nc(C)c1C	4%	32µM*	8%	-13%	30%	-25%
O=C(O)CCc1ccc(S(=O)(=O)NCc2ccco2)cc1	·	·	19%	·	·	·
Cc1cc(C(C)(C)C)ccc1OCCCCN1CCCC1	-29%	?	-20%	7.1µM*	-4%	5%
O=C(Nc1cc(S(=O)(=O)N2CCOCC2)ccc1N1CCCC1)C1CC1	-21%	40µM*	?	-4%	19%	-11%
CCCc1noc(C(C)Nc2ccc(N3CCCC3=O)c(Cl)c2)n1 (stereo not drawn)	·	·	13%	·	·	·
O=C(Nc1cccnc1)c1ccc(N2CCOCC2)c([N+](=O)[O-])c1	-33%	12%[59 µM]	?	-20%	34%	22%
CC(C)NCC1(COc2ccccc2)C[C@@H](O)[C@@H](O)C1 (stereo partly drawn)	·	·	12%[176 µM]	·	·	·
O=C(CSC1CCCC1)NCCc1cccs1	·	·	-1%	·	·	·
O=C1c2ccccc2C(=O)N1c1cccc2cccnc12	-1%	3%[59 µM]	2%	-8%	19%	3%
CSCCC(NC=C1C(=O)OC(C)(C)OC1=O)C(=O)O (stereo not drawn)	-30%	-11%	1%	79µM*	15%	-16%
COC(=O)C1=C(C)N(c2cccc(C)c2)C(=O)/C1=C\c1cccs1	10µM*	11µM*	-28%	?	?	7%
Oc1c(I)cc(Cl)c2cccnc12	40µM*	35µM*	11µM*	79µM*	4%	-1%
CCOc1cc(-c2ccc3c(c2)OCO3)cc(=O)c2c(C)oc(C)c12	?	?	·	·	·	32µM*
O=C(C[n+]1ccc(C(=O)N/N=C/c2ccc(Cl)cc2Cl)cc1)c1ccccc1	-9%	50µM*	?	?	22%	-9%
COc1ccc(NS(=O)(=O)c2cc(-c3cnc(C4CC4)o3)ccc2C)cc1	?	50µM*	?	?	0%[57 µM]	9%
O=C(Nc1ccc2oc(=O)ccc2c1)c1ccc(-c2cccc([N+](=O)[O-])c2)o1	35µM*	?	?	-32%	-1%	1%
OC(CNCC(c1ccco1)N1CCCCC1)c1ccccc1 (stereo not drawn)	50µM*	2.2µM*	?	1.1µM*	-56%	?
CCN(CC)CCCN1C(=O)C(O)=C(C(=O)c2ccc(C)o2)C1c1ccc(C)o1 (stereo not drawn)	-30%	20µM*	-28%	?	43%	-9%
O=C(Nc1ccc(F)cc1)Nc1cc(S(=O)(=O)N2CCOCC2)ccc1N1CCCC1	?	35µM*	i	-15%	16%	-8%

Bioassay records (PubChem BioAssay)
